MITF primary: inhibitors of human MITF | AlphaScreen MITF homodimerization, bead proximity signal | inhibition, % at 2.6 µM | actives 0.91% (n = 650,000) | AID 1259374; in the data active means inhibition above about 50%;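 further: 0% = vehicle wells with protein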
FBW7 activator: human FBW7 E3 ligase activation, primary screen. AID 1259310. AlphaScreen FBW7–phospho-cyclin E peptide binding, activator screen. normalized activity (activation), % at 26.1 µM. Q969H0. actives 0.13% (n = 650,000); in the data active means normalized activity above about 1.9%;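 further: purified mutant Fbw7 with reduced substrate affinity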
Target sequence (Q969H0 whole entry, looked up): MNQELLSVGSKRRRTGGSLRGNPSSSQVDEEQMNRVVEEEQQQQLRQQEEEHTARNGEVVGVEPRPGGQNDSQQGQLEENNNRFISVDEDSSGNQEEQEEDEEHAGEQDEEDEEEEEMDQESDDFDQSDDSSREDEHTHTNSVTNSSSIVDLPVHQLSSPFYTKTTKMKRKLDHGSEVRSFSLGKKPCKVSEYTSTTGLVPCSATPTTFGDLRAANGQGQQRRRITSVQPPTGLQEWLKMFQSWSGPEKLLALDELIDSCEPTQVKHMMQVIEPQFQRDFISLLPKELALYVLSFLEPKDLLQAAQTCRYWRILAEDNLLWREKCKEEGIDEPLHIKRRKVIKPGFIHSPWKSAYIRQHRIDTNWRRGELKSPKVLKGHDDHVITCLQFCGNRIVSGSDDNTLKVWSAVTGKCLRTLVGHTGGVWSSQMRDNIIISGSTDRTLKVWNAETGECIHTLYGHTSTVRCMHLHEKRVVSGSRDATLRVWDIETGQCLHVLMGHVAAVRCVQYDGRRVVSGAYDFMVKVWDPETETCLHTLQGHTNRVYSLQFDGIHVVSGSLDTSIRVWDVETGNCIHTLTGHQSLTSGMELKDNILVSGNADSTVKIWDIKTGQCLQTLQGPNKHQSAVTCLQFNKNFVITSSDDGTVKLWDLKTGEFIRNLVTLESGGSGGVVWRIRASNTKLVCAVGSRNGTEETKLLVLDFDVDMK
GPR151 activ: activators of human GPR151 | Q8TDV0 | actives 1% (n = 650,000) | activation, % at 11.2 µM | PathHunter beta-arrestin GPR151 cells, luminescence | AID 1508602; in the data active means activation above about 4.9%;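 further: 0% = median of compound wells and 100% = cells with positive control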
TEAD-YAP block: TEAD-YAP interaction inhibition | HEK-TIYL cells, TEAD-Gal4/YAP UAS-luciferase luminescence | actives 1.4% (n = 640,000) | inhibition, % at 9.12 µM; in the data active means inhibition above about 32%;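 further: 0% = median of test compound wells and 100% = reference inhibitor wells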
Active calls of the source: *. Only some compounds are listed: those with a hit (about 3.5% of all), similar ones and a draw of the others.

What do the screens show for `COc1cc(Nc2nc(N3CCN(c4ccccn4)CC3)nc3c2ncn3CCN2CCCC2=O)cc(OC)c1OC`?
MITF primary: 4; FBW7 activator: 0; GPR151 activ: 0; TEAD-YAP block: 33*

How did CC(=O)Nc1cccc(NC(=O)CSc2ccc(-c3nc4ccccc4[nH]3)cn2)c1 do in these assays?
MITF primary: -6; FBW7 activator: 0; GPR151 activ: -4; TEAD-YAP block: 40*

How did CC(=O)C1C(c2ccc(F)cc2)C2C(C)=NN=C2CC1(C)O (stereo unspecified) do in these assays?
MITF primary: 12; FBW7 activator: 0; GPR151 activ: 1; TEAD-YAP block: 9

Results for Cc1ccc(-c2ncn(-c3ccc(Nc4ncc5ccc(Br)cc5n4)cc3)n2)cn1 ?
MITF primary: -7; FBW7 activator: 0; GPR151 activ: 1; TEAD-YAP block: 4

How did CCn1nc(C(=O)NNC(=O)COc2ccc(-c3ccccc3)cc2)c2ccccc2c1=O do in these assays?
MITF primary: -2; FBW7 activator: 0; GPR151 activ: 0; TEAD-YAP block: -7

What do the screens show for `C=CCN(CC=C)C(=O)CC1C(=O)NCCN1C1Cc2ccccc2C1` (stereo unspecified)?
MITF primary: 4; FBW7 activator: 0; GPR151 activ: 0; TEAD-YAP block: 0

What do the screens show for `COCCNC(=O)C(c1ccccc1)N(C(=O)c1sc(C)nc1C)c1cccc(C)c1` (stereo unspecified)?
MITF primary: 3; FBW7 activator: 1; GPR151 activ: 2; TEAD-YAP block: 4

How did Cn1c(SCC(=O)O)nnc1-c1ccccc1O do in these assays?
MITF primary: 5; FBW7 activator: 0; GPR151 activ: 1; TEAD-YAP block: 44*

Results for COc1ccc(-n2c(=S)[nH]c3cc(C(=O)Nc4cccc(C)c4)ccc3c2=O)c(OC)c1 ?
MITF primary: 8; FBW7 activator: 0; GPR151 activ: 2; TEAD-YAP block: 48*

What do the screens show for `N#Cc1cc2c(nc1SCC(=O)Nc1nc3ccccc3s1)CCC2`?
MITF primary: 3; FBW7 activator: 0; GPR151 activ: 1; TEAD-YAP block: 90*

Results for CCCCn1c(=O)n(Cc2ccc(C#N)cc2)c(=O)c2c1nc(CO)n2CCC ?
MITF primary: -5; FBW7 activator: 0; GPR151 activ: -1; TEAD-YAP block: -18

Results for CC(C)c1ccc2nc(SCC(=O)N3CCOCC3)c(C#N)cc2c1 ?
MITF primary: 0; FBW7 activator: 0; GPR151 activ: -1; TEAD-YAP block: 36*

Results for O=C(O)c1cc(N=Cc2nc(-c3ccc(Cl)cc3)oc2O)ccc1O ?
MITF primary: 11; FBW7 activator: 0; GPR151 activ: 1; TEAD-YAP block: -1

What do the screens show for `Cc1cc(N2CCCCC2)nc(NCCNC(=O)c2ccco2)n1`?
MITF primary: -8; FBW7 activator: 0; GPR151 activ: 2; TEAD-YAP block: 41*

Results for O=C(Nc1nccs1)c1ccc(OCc2ccc3ccccc3n2)cc1 ?
MITF primary: -4; FBW7 activator: 5.6*; GPR151 activ: 0; TEAD-YAP block: -21

How did CCc1ccccc1NC(=O)c1ccc(NCc2ccc(C)cc2)c([N+](=O)[O-])c1 do in these assays?
MITF primary: 1; FBW7 activator: 0; GPR151 activ: 4; TEAD-YAP block: 57*

Results for COc1ccc(S(=O)(=O)N2CCN(Cc3cc(OC)ccc3OC)CC2)cc1 ?
MITF primary: 5; FBW7 activator: 0; GPR151 activ: 0; TEAD-YAP block: 1

How did Clc1ccc(Cl)c(Nc2nc(-c3ccc(Cl)c(Cl)c3)cs2)c1 do in these assays?
MITF primary: 15; FBW7 activator: 1; GPR151 activ: -1; TEAD-YAP block: 0

What do the screens show for `Cc1sc(NC(=O)c2ccco2)c(C(c2cccnc2)N2CCCCC2)c1C` (stereo unspecified)?
MITF primary: 2; FBW7 activator: 0; GPR151 activ: 4; TEAD-YAP block: 41*

Results for CC(C)OCCCNC(=O)c1ccc(CN2CCc3ccccc3C2)cc1 ?
MITF primary: 15; FBW7 activator: 2.0*; GPR151 activ: 0; TEAD-YAP block: 11

What do the screens show for `COc1ccc(C2Oc3c(OC)cccc3C3CC(c4cccc(OC)c4)=NN32)cc1` (stereo unspecified)?
MITF primary: 0; FBW7 activator: 0; GPR151 activ: -1; TEAD-YAP block: 44*

What do the screens show for `Cc1c(OCc2ccc(Br)cc2)ccc2c3c(c(=O)oc12)CCCC3`?
MITF primary: 1; FBW7 activator: 0; GPR151 activ: -1; TEAD-YAP block: 4

What do the screens show for `CCCC(=O)NC(c1ccc(OC)c(OC)c1)c1ccc2cccnc2c1O` (stereo unspecified)?
MITF primary: 45; FBW7 activator: -2; GPR151 activ: 0; TEAD-YAP block: 88*

Screening data as filed in PubChem.
